Eight sequences from PMC4081100, “A DNA-binding-site landscape and regulatory network analysis for NAC transcription factors in Arabidopsis thaliana” can be followed below.

Holding throughout (assay): universal protein binding microarray (PBM); transcription factors of Arabidopsis thaliana; high values mean tight binding
What all share (conditions): protein: recombinant; tags: GST; chain copies: 2; dsDNA, one strand shown

For assay [1], the target named is T1, GST-ANAC092(1-176) (Arabidopsis thaliana, UniProt Q9FKA0 1-176).
T1 sequence: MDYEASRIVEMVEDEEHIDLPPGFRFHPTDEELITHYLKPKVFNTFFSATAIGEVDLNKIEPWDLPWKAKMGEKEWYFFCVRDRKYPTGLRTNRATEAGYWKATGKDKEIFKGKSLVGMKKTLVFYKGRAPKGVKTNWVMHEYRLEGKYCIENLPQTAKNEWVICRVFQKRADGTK
In short, it runs like this:
(§1)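 Binding is expressed as the normalised enrichment score (E-score). Proteins carrying a GST tag, whether NAC-domain, full-length or DNA-binding-domain forms, were induced in cells, and zinc acetate was added for zinc-finger proteins. After purification on glutathione–Sepharose 4B and quantification by A280 or anti-GST western blot, each was applied in duplicate at 200 to 500 nM final to custom all-10-mer Agilent 4 × 180K arrays made double-stranded by primer extension. Gapped and ungapped 8-mers were scored.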

In assay [2] the target is T2, GST-ANAC019 NAC domain (Arabidopsis thaliana, UniProt Q9C932 14-162).
T2 sequence: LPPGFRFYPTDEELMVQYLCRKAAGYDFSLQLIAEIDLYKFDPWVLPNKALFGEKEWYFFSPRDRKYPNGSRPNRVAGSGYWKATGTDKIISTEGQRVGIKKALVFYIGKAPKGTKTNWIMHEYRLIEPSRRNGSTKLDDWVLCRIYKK
In short, it runs like this: as §1

In assay [3] the target is T3, GST-ANAC055(1-171) (Arabidopsis thaliana, UniProt Q9LDY8 1-171).
T3 sequence: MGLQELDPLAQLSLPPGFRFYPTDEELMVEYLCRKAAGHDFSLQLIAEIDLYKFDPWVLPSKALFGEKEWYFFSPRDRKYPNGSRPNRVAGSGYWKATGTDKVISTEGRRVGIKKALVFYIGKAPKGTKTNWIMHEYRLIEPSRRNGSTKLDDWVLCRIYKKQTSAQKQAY
In short, it runs like this:
as §1

For assay [4], the target named is T4, GST-ATAF1 NAC domain (Arabidopsis thaliana, UniProt Q39013 7-158).
T4 sequence: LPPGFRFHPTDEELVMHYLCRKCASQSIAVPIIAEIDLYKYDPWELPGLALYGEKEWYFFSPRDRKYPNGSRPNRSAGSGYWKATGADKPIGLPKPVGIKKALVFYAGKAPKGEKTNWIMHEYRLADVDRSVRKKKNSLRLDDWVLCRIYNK
In short, it runs like this:
as §1

Assay [5] addresses T5, GST-ANAC092(1-285) full length (Arabidopsis thaliana, UniProt Q9FKA0 1-285).
T5 sequence: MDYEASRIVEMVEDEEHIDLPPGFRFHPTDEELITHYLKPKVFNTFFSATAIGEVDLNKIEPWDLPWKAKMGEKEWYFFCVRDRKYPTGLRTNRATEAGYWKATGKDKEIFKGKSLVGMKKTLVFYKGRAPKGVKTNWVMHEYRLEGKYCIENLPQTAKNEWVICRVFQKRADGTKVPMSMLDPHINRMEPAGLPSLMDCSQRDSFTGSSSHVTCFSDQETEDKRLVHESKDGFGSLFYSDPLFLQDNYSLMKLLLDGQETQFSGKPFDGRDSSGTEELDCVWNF
In short, it runs like this:
as §1

The target in assay [6] is T6, GST-NAP(1-166) (Arabidopsis thaliana, UniProt O49255 1-166).
T6 sequence: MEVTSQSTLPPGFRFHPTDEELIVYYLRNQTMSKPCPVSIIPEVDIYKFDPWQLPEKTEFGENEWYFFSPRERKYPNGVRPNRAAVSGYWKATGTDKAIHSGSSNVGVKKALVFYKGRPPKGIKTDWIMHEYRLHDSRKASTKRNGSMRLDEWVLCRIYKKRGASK
In short, it runs like this:
as §1

The target in assay [7] is T7, GST-NST2(1-184) (Arabidopsis thaliana, UniProt Q9M274 1-184).
T7 sequence: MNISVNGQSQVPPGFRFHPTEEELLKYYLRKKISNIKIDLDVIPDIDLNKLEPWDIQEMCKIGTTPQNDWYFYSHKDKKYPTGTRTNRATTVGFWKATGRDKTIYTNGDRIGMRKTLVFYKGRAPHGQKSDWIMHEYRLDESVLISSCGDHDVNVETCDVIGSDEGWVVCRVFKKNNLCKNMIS
In short, it runs like this: as §1

For assay [8], the target named is T8, GST-SND1(1-203) (Arabidopsis thaliana, UniProt Q9LPI7 1-203).
T8 sequence: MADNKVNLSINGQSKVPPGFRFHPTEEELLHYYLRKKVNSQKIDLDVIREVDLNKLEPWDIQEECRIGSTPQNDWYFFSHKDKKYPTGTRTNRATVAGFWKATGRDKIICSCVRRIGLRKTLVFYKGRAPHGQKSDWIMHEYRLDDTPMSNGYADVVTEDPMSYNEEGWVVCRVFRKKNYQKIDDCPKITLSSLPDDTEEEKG
In short, it runs like this: as §1

For assay [9], the target named is T9, GST-VND3 NAC domain (Arabidopsis thaliana, UniProt Q9FH59 12-162).
T9 sequence: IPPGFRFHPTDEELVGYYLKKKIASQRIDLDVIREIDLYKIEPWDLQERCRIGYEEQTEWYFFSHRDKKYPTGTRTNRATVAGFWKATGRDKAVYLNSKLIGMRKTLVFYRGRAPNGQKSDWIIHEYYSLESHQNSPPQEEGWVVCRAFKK
In short, it runs like this: as §1

Assay [10] concerns the target T10, GST-VND7 NAC domain (Arabidopsis thaliana, UniProt Q9C8W9 9-158).
T10 sequence: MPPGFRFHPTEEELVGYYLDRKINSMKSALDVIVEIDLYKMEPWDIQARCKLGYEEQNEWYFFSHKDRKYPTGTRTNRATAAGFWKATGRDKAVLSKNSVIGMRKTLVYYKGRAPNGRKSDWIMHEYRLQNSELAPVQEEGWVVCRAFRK
In short, it runs like this:
as §1

As for GCACGGCA, the binding signal was 0.449 E-score in assay [1]; 0.472 E-score in assay [2]; 0.448 E-score in [3]; 0.361 E-score in [4]; 0.461 E-score in [5]; 0.41 E-score in assay [6]. Further, the binding signal in assay [7] worked out at 0.164 E-score; in assay [8], 0.107 E-score; in assay [9], 0.408 E-score; in [10] it was 0.461 E-score.

As to GCCGTGTA, the binding signal in assay [1] turned out to be 0.341 E-score; in [2] it was 0.44 E-score; in assay [3], 0.345 E-score; in assay [4] it was 0.314 E-score; in [5], 0.402 E-score; in assay [6] it was 0.235 E-score. The binding signal came out at 0.0515 E-score in [7], 0.0913 E-score in assay [8], 0.347 E-score in [9] and 0.351 E-score in assay [10].

Regarding TACACGTA, the binding signal in assay [1] was 0.382 E-score; in assay [2], 0.286 E-score; in assay [3], 0.361 E-score; in [4] it was 0.322 E-score; in assay [5], 0.411 E-score; in assay [6] it was 0.386 E-score. Besides, the binding signal in assay [7] amounted to 0.198 E-score; in assay [8], 0.251 E-score; in assay [9], 0.375 E-score; in assay [10] it was 0.406 E-score.

Consider CGCACGCA, for which the binding signal in assay [1] was 0.401 E-score; in assay [2] it was 0.291 E-score; in assay [3], 0.241 E-score; in assay [4], 0.0589 E-score; in [5], 0.42 E-score; in assay [6], 0.291 E-score. In addition, the binding signal is 0.213 E-score in assay [7], 0.229 E-score in assay [8], 0.213 E-score in assay [9] and 0.232 E-score in [10].

ACGCCAAC: the binding signal in assay [1] turned out to be 0.404 E-score; in assay [2], 0.116 E-score; in [3], 0.175 E-score; in assay [4], 0.159 E-score; in assay [5] it was 0.436 E-score; in assay [6] it was 0.0544 E-score. The binding signal is 0.227 E-score in assay [7], 0.379 E-score in assay [8], 0.0688 E-score in [9] and 0.118 E-score in assay [10].

As to ACGTTAAC, the binding signal in assay [1] came out at 0.421 E-score; in [2], 0.257 E-score; in assay [3], 0.228 E-score; in assay [4], 0.227 E-score; in assay [5], 0.438 E-score; in assay [6], 0.218 E-score. Besides, the binding signal in assay [7] came to 0.27 E-score; in assay [8] it was 0.412 E-score; in assay [9] it was 0.209 E-score; in assay [10] it was 0.207 E-score.

For TGCACGCA, the binding signal is 0.419 E-score in [1]; 0.355 E-score in [2]; 0.255 E-score in assay [3]; 0.128 E-score in assay [4]; 0.458 E-score in [5]; 0.265 E-score in assay [6]. Moreover, the binding signal is 0.211 E-score in assay [7], 0.342 E-score in [8], 0.289 E-score in assay [9] and 0.32 E-score in assay [10].

Regarding ATTACGCA, the binding signal in assay [1] was 0.35 E-score; in [2] it was 0.168 E-score; in [3], 0.276 E-score; in [4] it was 0.206 E-score; in assay [5], 0.37 E-score; in assay [6], 0.282 E-score. Further, the binding signal was 0.292 E-score in [7], 0.431 E-score in assay [8], 0.265 E-score in assay [9] and 0.253 E-score in assay [10].
